{"source": "PubChem BioAssay AID488913", "about": "(National Center for Advancing Translational Sciences (NCATS), 2010)", "note": "Records with an inconclusive call do not appear. Calls of active or inactive are those of the source. Calls follow the shape of the dose curve; as a rule, active = well fitted inhibition curve with a large enough effect; inconclusive = small, poorly fitted or top-dose-only effect, or effect the other way; inactive = no such curve, though single readings can be large or run the other way."}
{"assay": "Confirmation Concentration-Response Assay for lipid storage modulators: for probe SAR", "conditions": "Drosophila S3 cells, BODIPY lipid droplet fluorescence, 18-24 h; series mostly up to 46.1 µM", "excerpt": "NIH Molecular Libraries Probe Production Centers Network [MLPCN] NIH Chemical Genomics Center [NCGC] MLPCN Grant: 1 R03 MH085686-01 Assay Submitter (PI): Beller, Mathias; Max-Planck-Institut fur Biophysikalische Chemie NCGC Assay Overview: Storing lipids as a reservoir for energy or the anabolism of elementary metabolites is a common feature of probably all cells and is conserved from bacteria to humans. The universal cellular lipid storage organelle is the so-called lipid storage droplet (LD). Although ubiquitous, LDs share a simple structure composed of a hydrophobic core that harbors the storage lipids, which is shielded by a droplet-specific phospholipid monolayer to which proteins are attached. The current model of LD biogenesis involves an incorporation of the lipid core into the membrane leaflets of the endoplasmic reticulum (ER) followed by a subsequent budding-like maturation of a LD, which ultimately pinches off. Once released, LD volume can increase by localized lipogenesis or fusion of existing droplets. Storage lipids are re-mobilized enzymatically by lipase activity. Lipase regulation in the adipocyte is heavily studied and involves multiple components including catecholamine signaling, the LD-associated proteins Perilipin and comparative gene identification-58 (CGI-58) and at least two lipases named hormone sensitive lipase (HSL) and adipocyte triglyceride lipase (ATGL). LD regulation outside of the adipocyte is poorly understood and only few components are known. However, there is an urgent need to learn more about ectopic fat depots as mislocalized storage of lipids, for example in the liver or muscle, is an eminent health problem associated with insulin resistance or the metabolic syndrome. We developed a laser-scanning cytometer assay to enable 1,536-well screening and combined the results of the small molecules screen with an RNAi database based on lipid storage.\nWe dispensed 4 uL of cells at 1.25 x 10^6 cells/mL into LoBase Aurora COC 1,536-well plates (black walled, clear bottom) with a bottle-valve solenoid-based dispenser (Aurora) to obtain 5,000 cells/well. Triacsin C (Sigma-Aldrich T-4540), an inhibitor of long-chain fatty acyl CoA synthetase that blocks synthesis of triglycerides, was used as a positive control for lipid under-storage. A total of 23 nL of compound solution of different concentrations were transferred to the assay plates using a Kalypsys pin tool equipped with a 1,536-pin array containing 10-nL slotted pins (FP1S10, 0.457-mm diameter, 50.8 mm long; V&P Scientific). One microliter of oleic acid (400 uM) was added, and the plate was lidded with stainless steel rubber gasket lined lids containing pinholes. After 18-24 h incubation at 24 degree Celsius and 95% humidity, 4 uL of the dyes BODIPY 493/503 (Molecular Probes) and the Cell Tracker Red CMTPX dye (Molecular Probes) were added to the wells to stain lipid droplets and enumerate cell number, respectively. Fluorescence was detected by excitation of the fluorophores with a 488-nm laser on an Acumen Explorer (TTP Lab Tech). The total intensity in channel 1 (500-530 nm) reflected lipid droplet accumulation. Cells were detected using channel 3 (575- 640 nm) with 5-um width and 100-um depth filters. The ratio of the total intensity in PMT channel 1 over total intensity of channel 3 was also calculated. Percent activity was computed relative to an internal control (100% inhibited lipid droplet deposition due to the presence of 20 uM Triacsin C), which was added to 32 wells/plate."}
{"molecule": "CCOC(=O)C1CCN(C(=O)C2(NC(=O)NCc3ccccc3)CCCCC2)CC1", "Potency": "4450 nM (active)"}
{"molecule": "O=C(NCCc1ccc(O)c(O)c1)c1cc2sccc2n1Cc1ccccc1", "Potency": "inactive"}
{"molecule": "CCOc1ccc(CCNC(=O)c2cc3sccc3n2Cc2ccccc2)cc1OCC", "Potency": "35.3 nM (active)"}
{"molecule": "O=C(NC1CCCc2c1cnn2-c1ccc(F)cc1F)c1ccccc1", "note": "(stereo not given)", "Potency": "56 nM (active)"}
{"molecule": "CCOc1ccc(CCNC(=O)CN(C)C)cc1OCC", "Potency": "inactive"}
{"molecule": "O=C(CSc1nnc(NCc2ccccc2)s1)Nc1nc(-c2cccc(Br)c2)cs1", "Potency": "1250 nM (active)"}
{"molecule": "O=C(NC1CCCc2c1cnn2-c1ccc(F)cc1F)c1cccc(Cn2cccn2)c1", "note": "(stereo not given)", "Potency": "125 nM (active)"}
{"molecule": "CCOc1ccc(CCNC(=O)c2cc3sccc3n2Cc2ccc(OC(F)F)cc2)cc1OCC", "Potency": "6.3 nM (active)"}
{"molecule": "Cc1ccc(-n2ncc3c2CCCC3NC(=O)c2c(F)cccc2F)cc1C", "note": "(stereo not given)", "Potency": "158 nM (active)"}
{"molecule": "O=C(NC1CCCc2c1cnn2-c1ccc(F)cc1F)c1ccsc1", "note": "(stereo not given)", "Potency": "31.5 nM (active)"}
{"molecule": "O=C(O)CCc1ccc(NCc2cccc(Oc3ccccc3)c2)cc1", "Potency": "inactive"}
{"molecule": "CCOC(=O)C1CCN(C(=O)C(C)(C)NC(=O)Nc2ccccc2Cl)CC1", "Potency": "628 nM (active)"}
{"molecule": "CCOc1ccc(CCNC(=O)c2cc3sccc3[nH]2)cc1OCC", "Potency": "7910 nM (active)"}
{"molecule": "CCOc1ccc(CCNC(=O)c2cc3sccc3n2CC=C(C)C)cc1OCC", "Potency": "79.1 nM (active)"}
{"molecule": "O=C(NC1CCCc2c1cnn2-c1ccc(F)cc1F)c1ccncc1", "note": "(stereo not given)", "Potency": "9960 nM (active)"}
{"molecule": "CCOc1ccc(CCNC(=O)c2cc3ccccc3n2C)cc1OCC", "Potency": "7910 nM (active)"}
{"molecule": "Cc1ccc(C)c(-c2csc(NC(=O)CSc3nnc(Nc4ccc(OC(F)(F)F)cc4)s3)n2)c1", "Potency": "inactive"}
{"molecule": "CCn1c(C(=O)NCCc2ccc(OC)cc2)cc2sccc21", "Potency": "inactive"}
{"molecule": "CCOc1ccc(CCNC(C)=O)cc1OCC", "Potency": "inactive"}
{"molecule": "COc1ccc(NC(=S)N2CCN(c3cccc(Cl)c3)CC2)c(OC)c1", "Potency": "inactive"}
{"molecule": "CCOc1ccc(CCNC(=O)c2cccs2)cc1OCC", "Potency": "inactive"}
{"molecule": "COc1ccc(CCNC(=O)c2cc3sc(C)cc3n2C)cc1OC", "Potency": "2810 nM (active)"}
{"molecule": "CCOc1ccc(CCNC(=O)C2COc3ccccc3O2)cc1OCC", "note": "(stereo not given)", "Potency": "11200 nM (active)"}
{"molecule": "COc1ccc(-c2csc(NC(=O)Cc3cccs3)n2)cc1", "Potency": "25000 nM (active)"}
{"molecule": "O=C(NC1CCCc2c1cnn2-c1ccc(F)cc1F)c1cccs1", "note": "(stereo not given)", "Potency": "17.7 nM (active)"}
{"molecule": "COc1ccc(-c2csc(NC(=O)CSc3nnc(Nc4ccccc4)s3)n2)cc1", "Potency": "628 nM (active)"}
{"molecule": "Cc1cccc(Nc2nnc(SCC(=O)Nc3nc(-c4ccc(F)cc4)cs3)s2)c1", "Potency": "628 nM (active)"}
{"molecule": "CCOc1ccc(CCNC(=O)c2cc3sccc3n2C)cc1OCC", "Potency": "499 nM (active)"}
{"molecule": "CCOc1ccc(CCNC(=O)c2cc3sccc3n2C(C)C)cc1OCC", "Potency": "99.6 nM (active)"}
{"molecule": "CC1=C(C(=O)NC2CCCc3c2cnn3-c2ccc(F)cc2F)OCCO1", "note": "(stereo not given)", "Potency": "15.8 nM (active)"}
{"molecule": "Cc1ccc(-c2cnc(SCC(=O)Nc3nccs3)n2Cc2ccco2)cc1", "Potency": "inactive"}
{"molecule": "CCOc1ccc(CCNC(=O)c2cc3sccc3n2Cc2ccc(-n3cncn3)cc2)cc1OCC", "Potency": "177 nM (active)"}
{"molecule": "CCOc1ccc(CCNC(=O)c2cc3sccc3n2Cc2cccnc2)cc1OCC", "Potency": "353 nM (active)"}
{"molecule": "O=C(NC1CCCc2c1cnn2-c1ccc(F)cc1F)c1cnccn1", "note": "(stereo not given)", "Potency": "250 nM (active)"}
{"molecule": "CCn1c(C(=O)NCCc2ccc(OC)c(OC)c2)cc2sc(Cl)cc21", "Potency": "9710 nM (active)"}
{"molecule": "COc1ccc(CCNC(=O)c2cc3sccc3n2Cc2ccc(F)cc2)cc1OC", "Potency": "499 nM (active)"}
{"molecule": "CCn1c(C(=O)NCCc2ccc(OC)c(OC)c2)cc2sccc21", "Potency": "3970 nM (active)"}
{"molecule": "CCOC(=O)C1CCN(C(=O)C2(NC(=O)Nc3ccc(F)cc3F)CCCCC2)CC1", "Potency": "888 nM (active)"}
{"molecule": "CN(C)CC(=O)NC1CCCc2c1cnn2-c1ccc(F)cc1F", "note": "(stereo not given)", "Potency": "inactive"}
{"molecule": "O=C(NC1CCCc2c1cnn2-c1ccccc1F)c1ccc2ncccc2c1", "note": "(stereo not given)", "Potency": "2230 nM (active)"}
